Measured values: PubChem BioAssay AID504444 (National Center for Advancing Translational Sciences (NCATS), 2011)
About 7,500 (2.1%) of roughly 360,000 compounds were called active. Inconclusive results (about 20%) are left out. The call rests on the fitted dose curve; in most records, active means well fitted inhibition curve with a large enough effect; inconclusive means small, poorly fitted or top-dose-only effect, or effect the other way; inactive means flat fitted curve, though single readings scatter. This excerpt belongs to a sample that is enriched for actives.

Assay: Nrf2 qHTS screen for inhibitors; further: nearly all actives have a fitted effect of over 60% in size
Conditions: A549 ARE-Fluc reporter, luciferase luminescence, 18-24 h; series mostly up to 46 µM; activity change, negative = inhibition: at the top concentration
Summary of the method: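 A549 ARE_Fluc cells (5000/well, 5% FBS OPTI-MEM) pre-incubated 2 h, then treated with compounds 18-24 h at 37C/5% CO2 in concentration-response. CellTiter-Fluor viability read first; BugLite luciferase luminescence after 15 min at room temperature gives Nrf2 activity.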
On the % scale 0 is the no-effect control and ±100 the full control effect; potency means the concentration at half of the fitted maximal effect.

Activity change, negative = inhibition, inactive:
COc1cc(OC)c(NC(=O)Cc2ccc(-n3c(C)nc4cccnc43)cc2)cc1Cl -17.2%
CCc1ccc(S(=O)(=O)c2nnn3c2nc(N2CCN(CC)CC2)c2sccc23)cc1 28.1%
Cc1cc(N2CCCC2)ccc1NC(=O)COc1ccc(Cl)cc1 -11.4%
Cc1nn(-c2ccc(F)cc2)c(Cl)c1/C=C(/CCC(=O)O)c1nc2ccccc2s1 -25%
O=C(CSc1nc2ccccc2c(=O)n1Cc1ccc(F)cc1)NCC1CCCO1 (stereo unspecified) 6.13%
CN(Cc1cncn1C)c1ncnc2ccc(-c3ccc4c(c3)OCO4)cc12 0%
Cc1ccc(N2CC(c3nnc(Cc4ccccc4Cl)o3)CC2=O)cc1 (stereo unspecified) 18.7%
Nc1c(C(=O)NCc2ccccc2)sc2nc3c(cc12)C(=O)CCC3 9.66%
COc1ccc(NC(=O)COC(=O)CNC(=O)C2CCCCC2)cc1 4.96%
Cc1ccc(S(=O)(=O)N(C)CC(=O)NCC(c2ccc(F)cc2)N2CCOCC2)cc1 (stereo unspecified) -6.27%
O=C(N/N=C/c1cccnc1)c1ccc(NC(=O)c2ccc(F)cc2)cc1 -14.3%
Cc1cccc(Nc2nc(C)nc(N)c2S(=O)(=O)c2ccccc2)c1 -16%
CC(C)c1cc(N=O)cc(C(C)C)c1O 15.6%
O=C(Nn1c(-c2ccccc2)nc2ccccc2c1=O)c1ccc([N+](=O)[O-])cc1 -12.6%
CCOc1ccc(-c2n[nH]c3c2C(c2ccccc2OC)N(c2ccc(Br)cc2)C3=O)cc1 (stereo unspecified) -90.3%
CCN(CC)c1cc(NC2CCCCC2)c2c3c(onc13)-c1ccccc1C2=O -11.4%
Cc1nc2sc3c(c2c(=O)n1NC(=O)CCl)CCCC3 -11.4%
Oc1ccc(Br)cc1C1C=C(c2ccc3c(c2)OCO3)NC(c2ccc(Cl)cc2)N1 (stereo unspecified) 7.41%
O=C(CN1C(=O)NC2(CCCCCCC2)C1=O)NCc1ccc(F)cc1 8.87%
COc1ccc(NC(C)=O)cc1NC(=O)CN1CCN(c2ccccn2)CC1 -3.38%
Cc1ccc(NC(=O)CSc2cccc3cccnc23)c(C)c1 0.544%
Cc1cc(C)cc(NC(=O)CSc2nc3nccnc3c(=O)n2CCc2c[nH]c3ccccc23)c1 -0.502%
Cc1cc(-c2ccc(C)c(S(=O)(=O)NCCCN(Cc3ccccc3)C(C)C)c2)on1 2.12%
CC(=O)OCC(COC(C)=O)OC(C)=O 6.37%
CCN(C[C@H]1N[C@@](CC)(C(=O)OC)[C@H]2C(=O)N(Cc3ccccc3)C(=O)[C@@H]12)S(=O)(=O)c1ccccc1 16.6%
COCCOC(=O)c1[nH]c2c(c1C)C(=O)CC(c1ccc(OC)cc1)C2 (stereo unspecified) 3.14%
CC(=O)c1cccc(S(=O)(=O)N2CCC(n3nnc4cc(F)ccc43)CC2)c1 -2.65%
O=C(O)/C=C\C(=O)Nc1ccc(OCc2ccccc2)cc1 18.1%
O=C(N/N=C/c1cccc(OC(=O)c2ccc([N+](=O)[O-])cc2)c1)c1cccnc1 7.34%
N#C/C(=C\C1=C(N2CCOCC2)C(=C\c2ccccc2)/CC1)C(=O)Nc1ccccc1F -14.6%
COc1ccc2[nH]c(C(=O)N3CCN(C)CC3)c(C)c2c1 21.1%
Nn1c(SCC(=O)NC2CCCc3ccccc32)nnc1C1CC1 (stereo unspecified) -4.73%
O=C(/C=C/c1ccc(F)cc1)Nc1cccc(S(=O)(=O)Nc2cccc(C(F)(F)F)c2)c1 -7.06%
CC1CCc2sc(C(=O)NCC(c3ccco3)N3CCCCC3)cc2C1 (stereo unspecified) -2.39%
CCOCCCNC(=O)c1cn(CC)c2ccc(S(=O)(=O)N3CCc4ccccc4C3)cc2c1=O -18.4%
O=c1ccn(Cc2ccccc2Cl)cc1 3.6%
O=[N+]([O-])c1ccccc1/C=C/CN1CCCC(CO)C1 (stereo unspecified) -4.92%
Oc1ccc(CN2CCN(c3ncccn3)CC2)cc1 2.2%
CCCN(CCC)CCCNC(=O)Cn1ncc2c3ccccc3n(Cc3ccccc3)c2c1=O 13.4%
Cc1ccc(S(=O)(=O)N2CCC(C(=O)Nc3cc(C)ccc3C)CC2)cc1 -22.1%
Cc1cc(-c2ccc(C)c(S(=O)(=O)Nc3ccc(S(N)(=O)=O)cc3)c2)on1 2.52%
O=[S+]([O-])(c1ccc2c(c1)OCCO2)N1CCN([S+](=O)([O-])c2c(Cl)cc(Cl)cc2Br)CC1 4.14%
CCc1nc2nc(C)cc(Nc3ccc(F)c(Cl)c3)n2n1 -13.4%
CC(C)(C)OC(=O)C[C@@H]1C/C=C\C[C@H](CC(=O)N[C@@H](CO)Cc2ccccc2)C(=O)N[C@H](Cc2ccccc2)COC1=O 1.6%
COC(=O)c1ccc(CSc2nnc(NC(C)C)s2)cc1 9.82%
CCOc1ccc(NC(=O)CSc2nnc3c(n2)[nH]c2ccc(S(=O)(=O)N4CCOCC4)cc23)cc1 -7.26%
Cc1ccc(CN(C(=O)COc2ccc(Cl)cc2C)C2CCS(=O)(=O)C2)o1 (stereo unspecified) 10.4%
CCn1cc(C(=O)OCC(=O)Nc2cc(C)cc(C)c2)c(=O)c2ccc(C)nc21 9.75%
COc1ccc(C(=O)Nc2c(Cl)cc(Cl)cc2C(=O)N2CCC(C)CC2)cc1 9.22%
COc1ccc(OC)c(/C=C/C(=O)c2ccc3c(c2)OCO3)c1 -2.43%
O=[N+]([O-])c1ccccc1/C=C/CN1CCC(O)CC1 -10.8%
CC(=O)c1ccc(NC(=O)c2nc3nc(C)cc(C(F)F)n3n2)cc1 9.64%
OCC(O)C1OCOC(C(O)CO)C1O (stereo unspecified) -10.3%
Cc1ccc(CNc2ncnc3cc(-c4ccc5c(c4)OCO5)ccc23)o1 4.57%
CCOc1cc(C2C(C(=O)OC)=C(C)NC3=C2C(=O)c2ccccc23)ccc1O (stereo unspecified) 8.61%
CCN(CC)S(=O)(=O)c1ccc(N(C)CCc2ccc(OC)c(OC)c2)nc1 -2.74%
CCN(CC)S(=O)(=O)c1ccc(N2CCOCC2)c(NC(=O)C(C)Oc2ccc(F)cc2)c1 (stereo unspecified) -0.342%
O=C(NCc1nnc(C(=O)Nc2ccc(C(F)(F)F)cc2Cl)o1)c1ccccc1 13.5%
COc1ccccc1C(=O)Nc1c(C(=O)Nc2ccc(C)cc2)oc2ccccc12 11.1%
O=C(O)C1CCCN(S(=O)(=O)c2cccc3cccnc23)C1 (stereo unspecified) -8.34%
CCOC(=O)Cc1csc(SCC(=O)Nc2ccc(C)cc2F)n1 2.45%
C=Cc1ccc(Cn2c(C(=O)O)c(CNC3CCCC3)c3ccc(C)cc32)cc1 -0.54%
Cc1ccc(N2C(=O)N3[C@@H]4c5ccccc5OC[C@@H]4[C@@H](c4ccccc4)[C@@]3(C)C2=O)cc1 1.3%
Cc1ccc(C(=O)NC2CCN(C#N)CC2)cc1 7.04%
Cc1ccc(NC(=O)Cn2cnc3c(OCc4ccccc4)ncnc32)cc1C -4.24%
COc1ccc(S(=O)(=O)N2CCCCC2)cc1NC(=O)COc1ccccc1 -5.84%
CNC(=O)c1ccsc1NC(=O)c1ccc(S(=O)(=O)N2CCOCC2)cc1 -27.8%
CC(NC(=O)c1ccccc1)C(=O)OCC(=O)Nc1cccc(S(=O)(=O)N2CCCC2)c1 (stereo unspecified) -4.58%
C=CCOC(=O)c1ccccc1C(=O)OCC=C 0.689%
O=C(Nc1ccccc1)Oc1cccc2cccnc12 5.41%
O=C(CN1CCN(c2ccc(Cl)cc2)CC1)N1CCCC1 -9.45%
Cc1ccc(NC(=O)CCNC(=O)c2ccc([N+](=O)[O-])cc2)cc1S(=O)(=O)N1CCOCC1 3.63%
CC1CCCCN1S(=O)(=O)CCNC(=O)c1ccccc1 (stereo unspecified) 0.728%
OCCCNc1nc(-c2ccccc2)c2cc(Cl)ccc2n1 -5.54%
CC(C)N(C(=O)[C@H]1C[C@H](CC(=O)NCCC2=CCCCC2)C(=O)N2CCc3c([nH]c4cc(CCC(=O)N(C)C)ccc34)[C@]12C)C(C)C 5.78%

Potency, inactive:
Cc1ccccc1NC(=O)Cn1c(=O)n(CC2CCC(C(=O)NCCc3ccccc3)CC2)c(=O)c2ccccc21 (stereo unspecified)

Potency, active:
O=C(Nc1ncc([N+](=O)[O-])s1)C1COc2ccccc2O1 (stereo unspecified) 14.6 µM
COc1ccc(CCNC(=O)CSc2nc(-c3ccc(OC)c(OC)c3)ccc2C#N)cc1 18.4 µM
CC(C)(C)OC(=O)NNc1c2ccccc2nc2ccccc12 23.1 µM
COc1ccc(-n2c(C)cc(C(=O)CSc3nnc(-c4cccs4)o3)c2C)cc1 18.4 µM
O=C(/C=C/c1cccc(C(F)(F)F)c1)N1CCN(c2ccccn2)CC1 23.1 µM
CC1CC2=C(CC1/C=N/NC(N)=S)C(C)(C)CCC2 (stereo unspecified) 23.1 µM
Cc1ccc2ccc3c(c2n1)NS(=O)(=O)c1ccccc1-3 20.6 µM
Cc1ccccc1-c1cc(C(=O)NCc2cccs2)n(CC2CC(c3cccnc3)=NO2)n1 (stereo unspecified) 20.6 µM
CC(=NNC(=S)N1CCCCCC1)c1ccccn1 1.16 µM
CC(=O)Nc1cccc(-c2nc3ccccc3s2)c1C 7.31 µM
CC(=O)c1cccc(NC(=O)c2nc(-c3ccccc3)n(-c3cccc(C)c3)n2)c1 18.4 µM
COc1ccc(NS(=O)(=O)c2ccc3oc(SCC(N)=O)nc3c2)cc1 23.1 µM
COc1ccccc1S(=O)(=O)NCc1ccc(C(=O)N(C)Cc2ccc(F)cc2)cc1 23.1 µM
COc1ccc(CSc2nnnn2-c2ccc(O)cc2)cc1F 14.6 µM
COc1ccc(C(=O)NC2CC(C)(C)Cc3c2cnn3-c2ccccc2)c(OC)c1 (stereo unspecified) 18.4 µM
CCCCCCCCn1c2c(c(=N)c3c1CCC3)CCCC2 9.2 µM
N#CC(C#N)=CN=c1ccn(Cc2ccc(Cl)cc2Cl)cc1 1.84 µM
COc1cccc(Cn2c(SCc3ccc(C(=O)N4CCCCC4)cc3)nc3ccncc32)c1 18.4 µM
OC(CN=c1sc2ccccc2n1CC(O)COc1ccccc1)COc1ccccc1 (stereo unspecified) 23.1 µM
CC1CCN(C(=O)c2cc3nc(C4CC4)cc(C(F)(F)F)n3n2)CC1 18.4 µM
